Data reported in PubChem BioAssay (NCATS).
Results filed as inconclusive are left out. The source made the active and inactive calls. Calls follow the shape of the dose curve; as a rule, active = well fitted inhibition curve with a large enough effect; inconclusive = small, poorly fitted or top-dose-only effect; inactive = flat fitted curve, though single readings scatter.

Columns and labels:
CRL-7250 = normal cell line; test: Cytotoxic Profiling of Annotated Libraries Using Quantitative High-Throughput Screening (AID 1296008); settings: Five cell lines viability, CellTiter-Glo ATP luminescence, 48-72 h; max response: active compounds read low; as to max response: % is scaled to controls: 0 for no effect and ±100 for the full control effect
In short: (§1)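 Cytotoxicity was measured as CellTiter-Glo ATP luminescence, read after 10 min at room temperature. Compound treatment of the cells lasted 48 or 72 hr at 37 degrees Celsius in a qHTS format.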

HEK293 = test: as above; settings: Five cell lines viability, CellTiter-Glo ATP luminescence, 48-72 h; max response: active compounds read low
In short: as §1

HaCat [1] = test: as above; settings: Five cell lines viability, CellTiter-Glo ATP luminescence, 48-72 h; max response: active compounds read low
In short: as §1

KB-3-1 = test: as above; settings: Five cell lines viability, CellTiter-Glo ATP luminescence, 48-72 h; max response: active compounds read low
In short: as §1

NIH3T3 = test: as above; settings: Five cell lines viability, CellTiter-Glo ATP luminescence, 48-72 h; max response: active compounds read low
In short: as §1

HACAT [2] = test: qHTS assay to identify novel small-molecules to repurpose for Merkel cell carcinoma treatment (AID 1296009); settings: MCC and control cell lines, CellTiter-Glo viability, 72 h; at 44.8 µM (top of the series) unless noted; as to activity change, negative = cytotoxicity: % is scaled to controls: 0 for no effect and ±100 for the full control effect
In short: (§2)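 Cell viability, measured as CellTiter-Glo luminescence, was normalized between DMSO and no-cell wells. The cells had been exposed to 8- or 11-point compound dilutions for 72 hr at 37 degree celsius.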

MCC-13 = test: as above; settings: MCC and control cell lines, CellTiter-Glo viability, 72 h; series mostly up to 46 µM
In short: as §2

TAB165 = test: qHTS profiling for inhibitors of Plasmodium falciparum proliferation (AID 504749);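 also: 0% = DMSO vehicle and full inhibition = artemisinin control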; settings: P. falciparum in erythrocytes, SYBR Green DNA, 72 h; series mostly up to 28.7 µM
In short: (§3)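 SYBR Green fluorescence of parasite DNA, read after lysis and overnight dark incubation, measured growth over 72 h in erythrocyte culture at 0.3% parasitemia and 2.5% hematocrit. Data normalised to DMSO and 0.29 uM artemisinin, with plate-drift correction.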

W2 = test: as above; settings: P. falciparum in erythrocytes, SYBR Green DNA, 72 h; series mostly up to 28.7 µM
In short: as §3

HEK293T = test: qHTS assay to identify novel small-molecules to repurpose for Merkel cell carcinoma treatment (AID 1296009); settings: MCC and control cell lines, CellTiter-Glo viability, 72 h; series mostly up to 44.8 µM; as to activity change, negative = cytotoxicity: % is scaled to controls: 0 for no effect and ±100 for the full control effect
In short: as §2
Also: nearly all actives have a fitted effect of over 60% in size.

CC(=O)N1CCN(c2ccc(OCc3nn(C)c(C)c3-c3cccc4c(CCCOc5cccc6ccccc56)c(C(=O)O)n(Cc5cccnc5)c34)cc2)CC1
inactive: outcome (CRL-7250) | max response (HEK293) -15.3% | outcome (HaCat [1]) | outcome (KB-3-1) | max response (NIH3T3) -8.89% | outcome (HACAT [2]) | Potency (MCC-13)

COc1ccc([C@@H]2CNC(=O)C2)cc1OC1CCCC1
inactive: Potency (TAB165) | Potency (W2) | outcome (CRL-7250) | max response (HEK293) 2.8% | outcome (HaCat [1]) | outcome (KB-3-1) | outcome (NIH3T3) | outcome (HACAT [2]) | Potency (MCC-13)

C[C@H]1C[C@H]2[C@@H]3CCC4=CC(=O)C=C[C@]4(C)[C@@H]3C(=O)C[C@]2(C)[C@@]1(O)C(=O)CO
inactive: max response (CRL-7250) -3.73% | max response (HEK293) 3.81% | outcome (HaCat [1]) | max response (KB-3-1) 4.3% | outcome (NIH3T3) | outcome (HACAT [2]) | Potency (MCC-13)

O=C(O)CCCCCC(=O)NN=C1CCCC1
inactive: max response (CRL-7250) 1.92% | outcome (HEK293) | max response (HaCat [1]) 0.832% | max response (KB-3-1) 3.36% | max response (NIH3T3) 3.56% | Potency (HEK293T) | Potency (MCC-13)

CN(N=O)C(=O)N[C@H]1C(O)OC(CO)[C@@H](O)[C@H]1O (stereo partly drawn)
inactive: max response (CRL-7250) -3.47% | max response (HEK293) -7.38% | outcome (HaCat [1]) | max response (KB-3-1) 2.81% | max response (NIH3T3) -17.4% | outcome (HACAT [2]) | Potency (MCC-13)

Nc1nc2c(c(=O)[nH]1)N(C=O)[C@H](CNc1ccc(C(=O)N[C@@H](CCC(=O)O)C(=O)O)cc1)CN2
inactive: Potency (TAB165) | Potency (W2) | max response (CRL-7250) -8.32% | max response (HEK293) -23.4% | outcome (HaCat [1]) | max response (KB-3-1) 3.69% | outcome (NIH3T3) | outcome (HACAT [2]) | Potency (MCC-13)

CC(=O)O[C@]1(C(C)=O)CC[C@H]2[C@@H]3C=C(C)C4=CC(=O)CC[C@]4(C)[C@@H]3CC[C@@]21C
inactive: outcome (CRL-7250) | max response (HEK293) -9.75% | outcome (HaCat [1]) inactive; activator | outcome (KB-3-1) | max response (NIH3T3) 4.47% | outcome (HACAT [2]) inactive; activator | Potency (MCC-13)

COc1cc(OC)c(NC(=O)Nc2cc(C)on2)cc1Cl
inactive: max response (CRL-7250) -0.274% | max response (HEK293) -18.7% | outcome (HaCat [1]) | max response (KB-3-1) 3.5% | max response (NIH3T3) 2.83% | outcome (HACAT [2]) | Potency (MCC-13)

O=C1NC(O)CCN1[C@@H]1O[C@H](CO)[C@H](O)[C@H]1O (stereo partly drawn)
inactive: max response (CRL-7250) -71.1% | max response (HEK293) -3.17% | outcome (HaCat [1]) | max response (KB-3-1) -2.55% | max response (NIH3T3) 1.52% | outcome (HACAT [2]) | Potency (MCC-13)

CCCCCCCCCCCCCCCC(=O)OC[C@@H](NC(=O)C(Cl)Cl)[C@H](O)c1ccc([N+](=O)[O-])cc1
inactive: max response (CRL-7250) -9.61% | max response (HEK293) 2.69% | outcome (HaCat [1]) | outcome (KB-3-1) | max response (NIH3T3) 0.666% | outcome (HACAT [2]) | Potency (MCC-13)

CC(C)(C)[C@H](NC(=O)c1ccc(N)c(Cl)c1)C(=O)N1CCC[C@@H]1C(=O)N[C@H](C#N)CC(=O)O
inactive: outcome (CRL-7250) | max response (HEK293) -9.49% | outcome (HaCat [1]) | max response (KB-3-1) 5.36% | outcome (NIH3T3) | outcome (HACAT [2]) inactive [at 4.96 µM] | activity change, negative = cytotoxicity (MCC-13) 7.54% [at 4.84 µM]

Cc1cc(-c2nnc3n2CCCCC3)c(C)n1-c1ccccc1
inactive: max response (CRL-7250) -6.3% | max response (HEK293) -6.24% | outcome (HaCat [1]) | max response (KB-3-1) -0.0627% | max response (NIH3T3) 1.52% | outcome (HACAT [2]) | Potency (MCC-13)

C[N+]1(C)[C@@H]2C[C@@H](OC(=O)C(O)(c3cccs3)c3cccs3)C[C@H]1[C@@H]1O[C@@H]12
inactive: outcome (CRL-7250) | max response (HEK293) -10% | outcome (HaCat [1]) | outcome (KB-3-1) | max response (NIH3T3) -6.05% | outcome (HACAT [2]) | Potency (MCC-13)

C[C@H](O)[C@@H]1C(=O)N2C(C(=O)O)=C(S[C@@H]3CN[C@H](CNS(N)(=O)=O)C3)[C@@H](C)[C@@H]12
inactive: max response (CRL-7250) 4.32% | max response (HEK293) 0.869% | outcome (HaCat [1]) | outcome (KB-3-1) | outcome (NIH3T3) | outcome (HACAT [2]) | Potency (MCC-13)

CC(=O)NC(CS)C(=O)O (stereo not drawn)
inactive: max response (CRL-7250) 1.57% | max response (HEK293) -9.86% | outcome (HaCat [1]) | max response (KB-3-1) -3.44% | max response (NIH3T3) -5.75% | outcome (HACAT [2]) | Potency (MCC-13)

COc1cc(C[C@@H](CO)[C@H](CO)Cc2ccc(O)c(OC)c2)ccc1O
inactive: max response (CRL-7250) -0.633% | max response (HEK293) -2.88% | outcome (HaCat [1]) | max response (KB-3-1) 3.84% | outcome (NIH3T3) | outcome (HACAT [2]) | Potency (MCC-13)

C[C@H](NC(=O)Cc1cc(F)cc(F)c1)C(=O)N[C@H](C(=O)OC(C)(C)C)c1ccccc1
inactive: max response (CRL-7250) -1.21% | max response (HEK293) -28.5% | outcome (HaCat [1]) | max response (KB-3-1) -8.93% | max response (NIH3T3) -8.45% | outcome (HACAT [2]) | Potency (MCC-13)
